# Pf growth 96h: Primary qHTS for delayed death inhibitors of the malarial parasite plastid, 96 hour incubation. actives 6.9% (n = 320,000). Potency, µM (top dose mostly 28.7 µM), without a hit: at the highest dose activity change, negative = inhibition, most hits filed as inhibitors. P. falciparum luciferase reporter growth, 96 h; note: potency is the fitted concentration of half-maximal effect; % is set by controls: 0 for no effect and ±100 for the full control effect
#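 Compounds incubated with erythrocytes infected by luciferase-expressing P. falciparum (2% hematocrit, 0.05% parasitemia final) for 96 hours, 37 C in 5% CO2. Growth inhibition scored as decreased luciferase luminescence.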
# CHX counter: Cycloheximide Counterscreen for Small Molecule Inhibitors of Shiga Toxin. max response, %. AID 2314, 2010. actives 12% (n = 300,000). cell reporter, cycloheximide protein synthesis inhibition counterscreen; in the data active = max response mostly above about 13%, no sharp cut-off; inactive = mostly below about 14%; note: read at 38.3 µM for the half of the compounds with a filed dose; 0% is about no effect
# Shiga toxin inh: A qHTS for Small Molecule Inhibitors of Shiga Toxin. Vero cells, Shiga toxin protein synthesis inhibition reporter. inhibition, % at 38.7 µM. actives 9.2% (n = 290,000). AID 2315, 2010; in the data active = inhibition mostly above about 28%, no sharp cut-off; inactive = mostly below about 43%; note: 0% is about no effect
# Pf growth 48h: Primary qHTS for delayed death inhibitors of the malarial parasite plastid, 48 hour incubation; P. falciparum luciferase growth in erythrocytes, 48 h; Potency, µM (doses to about 28.7 µM), inactives show at the highest dose activity change, negative = inhibition, usual class: inhibitors; actives 5.9% (n = 310,000); AID 504832, 2011; note: potency is the fitted concentration of half-maximal effect; % is set by controls: 0 for no effect and ±100 for the full control effect
#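 In quantitative HTS format, infected erythrocytes bearing luciferase-reporter parasites were treated for a single generation at 37 C. Luminescence after adding detection reagent served as the growth measure.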
# Starred values were filed as active, the others as inactive; ? = inconclusive; / = not tested or not shown; [ ] = dose if it differs, or a comment. Hits are enriched below; roughly 21% of the tested compounds scored in any of these assays. Unless noted, calls come from the whole dose curve; as a rule, active = well fitted inhibition curve with a large enough effect; inconclusive = small, poorly fitted or top-dose-only effect, or another doubt; inactive = no such curve, though single readings can be large or run the other way.
SMILES,Pf growth 96h,CHX counter,Shiga toxin inh,Pf growth 48h
Cc1ccccc1NC(=S)NC1(C)CCS(=O)(=O)C1 (stereo not drawn),8.2%,-3.8,-9.4,-4.5%
O=C(NC(=S)Nc1ccccc1Cl)c1cncc(C#Cc2ccccc2)c1,32.3%,-4.5,-7.4,-1.5%
COc1ccc(C(=O)N/N=C/c2ccc3cccc(O)c3n2)cc1,72.7%,11.4,22.3,?
COc1ccc(NC(=O)C/C(C)=N/NC(=O)c2ccncc2)c([N+](=O)[O-])c1,3.5%,-3.4,-8.4,6.6%
Cc1cccc(C(=O)NNC(=O)CSc2nnc(C3CC3)n2C)c1,?,-1.3,3.0,?
COc1cc(C(=O)NCCSc2ccccc2)cc(OC)c1OC,10.4µM*,9.5,-1.3,-8.5%
CCN(CCNCC(O)COc1ccccc1C(C)C)c1cccc(C)c1 (stereo not drawn),5.22µM*,-4.1,-6.8,3.29µM*
CC(C)COC(=O)NC1c2ccccc2Oc2ccccc21,29.0%,-2.6,1.7,5.1%
CCOC(=O)c1nn(-c2sc(C(=O)OC)c(C)c2C(=O)OC)cc1O,1.4%,4.5,4.1,-11.2%
CC1NC(=S)N(C2CCCCC2)C1=O (stereo not drawn),4.65µM*,4.8,19.4,29.1%
CCOC(=O)c1nn(-c2ccc(C)cc2)cc1O,23.6%,54.9*,76.2*,/
O=S(=O)(NC(=S)c1ccccc1)c1ccc(F)cc1,0.0%,-3.1,-5.2,1.8%
CCn1ncc(Br)c1C(=O)Nc1ccc(C(=O)OC(C)C)cc1,/,26.9*,42.4,?
Cc1ccc(S(=O)(=O)CC(=O)Nc2ccc(Cl)cn2)cc1,70.8%,-4.6,1.5,0.0%
N#C/C(=C\c1ccccc1)c1nc2ncccc2[nH]1,46.3%,16.9,24.7,?
CC[N+](CC)(CC#CCO)CC#Cc1ccccc1,10.4µM*,-5.6,26.9,?
O=C(NCc1ccccc1)c1nccnc1CO,10.4µM*,-4.5,-7.2,-20.9%[0.00184 µM]
O=C(NC12CC3CC(CC(C3)C1)C2)c1cncc(O)c1,?,-2.1,-8.3,?
CCOC(=O)c1nn(-c2ccccc2)c(C(=O)OCC)c1N,1.7%,6.1,-1.6,?
Cc1cccc(/C(N)=N/OC(=O)N2CCOCC2)c1,2.62µM*,23.6*,101.0*,?
COc1ccc(Nc2nc3ccccc3s2)cc1,10.2%,49.7*,70.8,132.7%
C=CCNc1nc(N2CCCC2)nc2ccccc12,/,-0.7,-6.9,5.22µM*
Cn1c(=S)[nH]c2cccnc21,8.28µM*,0.8,-8.9,15.0%
Cc1c(Cl)cccc1NC(=S)NCCc1ccc(Cl)cc1,?,23.9,48.3,?
CC1CCC(NC(=O)CCNS(=O)(=O)c2ccc3c(c2)CCC(=O)N3)CC1 (stereo not drawn),7.8%,-4.2,-6.7,3.6%
SMILES,Pf growth 96h,CHX counter,Shiga toxin inh,Pf growth 48h
COc1cccc(CC(=O)OCC(=O)N(C)CC(=O)Nc2ccc(Cl)c(C(F)(F)F)c2)c1,5.9%,/,/,-14.4%
Cn1c(SCC(=O)Nc2cccc(F)c2)nnc1-c1cc2ccccc2o1,-1.7%,2.1,-5.1,33.7%
COc1ccccc1OCC(=O)OC/C(O)=C(\C#N)c1nc2ccccc2[nH]1,?,15.6*,10.1,19.6%
C#CCNC(=O)C1=C[C@@H](C2CCCCC2)C[C@@H](OCc2ccc(CO)cc2)O1,-7.7%,5.6,14.5,?
Cc1ccnc(NC(=S)NC(=O)c2cncc(Br)c2)c1,0.4%,25.4*,5.9,63.3%
CCc1noc(C)c1C(=O)N1CCCC(CCC(=O)NCc2ccc(F)c(F)c2)C1 (stereo not drawn),?,-2.5,35.9,?
COc1ccc(CC(=O)Nc2cccc(-c3nnc(-c4ccc(C)cc4)o3)c2)cc1OC,-13.4%,24.6*,43.7,?
OC(c1ccccc1)(c1ccccc1)c1ncc[nH]1,0.0%,/,/,22.8%
C=C(C)CNC(=S)NNC(=O)CCn1c2ccc(Cl)cc2c2cc(Cl)ccc21,44.6%,-0.2,10.9,2.33µM*
COc1cc(C2/C(=C(/O)c3ccc(OCC(C)C)cc3)C(=O)C(=O)N2CCN(C)C)ccc1O (stereo not drawn),11.7µM*,-3.1,-18.8,9.3%
Cc1ccc(NC(=O)COC(=O)c2ccc([N+](=O)[O-])o2)cc1S(=O)(=O)N1CCCCCC1,?,28.3*,58.6*,-2.7%
COc1ccccc1NC(=O)Cn1cnc2c(cnn2-c2ccccc2)c1=O,19.3%,-1.9,-11.7,?
CN1CCC[C@@H]1c1cccnc1,15.1µM*,/,/,-6.0%
COc1ccc(CCN(C)CC(O)COc2ccc(C(C)=O)cc2OC)cc1OC (stereo not drawn),-7.6%,-5.6,14.5,2.0%
CC1CN(S(=O)(=O)c2ccc(NC(=O)c3cc(-c4ccccc4O)n[nH]3)cc2)CC(C)O1 (stereo not drawn),0.928µM*,-1.1,-5.2,1.65µM*
CN(C)CCn1c(NCc2ccc3c(c2)OCO3)nc2ccccc21,20.6%,-3.3,-4.0,33.3%
COc1ccc(CCCC(=O)N/N=C/c2ccccc2OC)cc1,?,12.2,2.2,?
COc1cccc(-c2csc(NC3OC(=O)c4c3ccc(OC)c4OC)n2)c1 (stereo not drawn),143.6%,46.1*,41.5,85.8%
CN1CCCN(Cc2ccccc2Br)CC1,?,0.1,-7.2,15.3%
N#C/C(=C\c1ccc(OC(=O)c2cccs2)cc1)c1nc2ccccc2[nH]1,?,57.9*,144.7*,35.4%
CC(C)(C)OC(=O)NCCCC[C@H](NC(=O)c1nc[nH]c1C(=O)N1CCN(C(=O)OC(C)(C)C)CC1)C(=O)OC(C)(C)C,8.28µM*,0.6,-17.7,?
COc1ccccc1NS(=O)(=O)c1cc(N/C(=N\S(=O)(=O)c2ccccc2)c2ccc(F)cc2)ccc1Cl,13.1µM*,3.9,-4.5,9.28µM*
COCCNc1ccc(S(=O)(=O)N2CCCC2)cn1,-5.4%,-0.4,11.1,6.6%
Cc1ccc(C2=NN(C(=O)c3ccco3)C(O)(C(F)(F)F)C2)cc1 (stereo not drawn),11.9%,13.7*,37.1*,14.6%
CCCCOc1ccc(C(=O)Nc2ccc3c(c2)OCO3)cc1,26.1%,17.8*,24.4,43.5%
SMILES,Pf growth 96h,CHX counter,Shiga toxin inh,Pf growth 48h
O=C(CCC1CCCN(C(=O)C2CCCC2)C1)NCc1ccc(F)c(F)c1 (stereo not drawn),-6.2%,12.1,28.1,?
CCn1c(COc2ccccc2)nnc1SCC(=O)C(C)(C)C,9.28µM*,16.4,1.5,11.7µM*
CCCCCCN(C(=O)CCCCCN1C(=O)NC(c2ccc(-c3ccccc3)cc2)C(C(=O)OCc2ccccc2)=C1C)C(C(=O)NCCCC)c1ccccc1 (stereo not drawn),1.85µM*,-1.9,0.4,2.62µM*
COC(=O)C1=C(c2ccccc2OCc2ccccc2)C[C@@H]2CC[C@H]1N2C(=O)NCCc1ccc(F)cc1,?,/,/,10.4µM*
CCOC(=O)C1CCN(C(=O)c2sc3nc(-c4ccccc4)cn3c2C)CC1,/,-2.4,-3.5,/
O=C(Nc1nc2ccc([N+](=O)[O-])cc2s1)C1CCCO1 (stereo not drawn),-0.5%,36.8*,112.4*,125.7%
Cc1ccc(/C(N)=N/OC(=O)N2CCOCC2)cc1,1.04µM*,22.2*,16.3,?
COc1ccc2cc(S(=O)(=O)N3CCCC3)ccc2c1,6.57µM*,12.3,18.0,-1.1%
COC(=O)N1N=C(c2ccccc2)CC1(O)C(F)(F)F (stereo not drawn),63.4%,38.6*,105.6*,77.2%
